Source: publication PMC5540273 (PLoS ONE, 2017)

Assays:
Conditions in all cases: concentration: 1 μM, replicates: in singlicate; n = 1
[1] = tested on: TLK1
[2] = tested on: TLK2
[3] = tested on: TNIK
[4] = tested on: TNK1
[5] = tested on: TNK2
[6] = tested on: TNNI3K
[7] = tested on: T1, TRKA
T1 construct: gene NTRK1

[8] = tested on: TRKB
[9] = tested on: T2, TRKC
T2 construct: gene NTRK3

[10] = tested on: TRPM6
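Further: KINOMEscan kinase panel screen.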

| SMILES | %Inh [1] | %Inh [2] | %Inh [3] | %Inh [4] | %Inh [5] | %Inh [6] | %Inh [7] | %Inh [8] | %Inh [9] | %Inh [10] |
| --- | --- | --- | --- | --- | --- | --- | --- | --- | --- | --- |
| Cc1c(Cn2c3ccccc3n3c(=O)cc(N4CCOCC4)nc23)cccc1C(F)(F)F [GSK2306394] | 5% | 0% | 0% | 0% | 3% | 0% | 0% | 0% | 0% | 0% |
| O=c1cc(N2CCOCC2)nc2n(Cc3ccccc3F)ccn12 [GSK2297428] | 0% | 0% | 0% | 0% | 4% | 0% | 0% | 0% | 0% | 0% |
| CCc1ccc(-c2ccc3c(c2)-c2n[nH]cc2S(=O)(=O)N3C)cc1 | 28% | 0% | 9% | 34% | 0% | 0% | 0% | 0% | 0% | 0% |
| O=C1NC(=O)C(c2ccc(Cl)cc2)=C1Nc1ccc(O)cc1 [SB-340867] | 10% | 0% | 0% | 46% | 0% | 0% | 0% | 5% | 0% | 9% |
| Cc1ccc(NC(=O)Nc2ccc(Cl)c(C(F)(F)F)c2)cc1-c1ccc(C(=O)Nc2ccncc2)cc1 [GSK1398470] | 20% | 8% | 9% | 20% | 10% | 64% | 11% | 0% | 0% | 6% |
| CC(=O)c1c(C)c2cnc(Nc3ccn(C)n3)nc2n(C2CCCC2)c1=O | 1% | 0% | 0% | 54% | 24% | 16% | 29% | 0% | 0% | 0% |
| CC(C)c1cc(-c2ccc3c(N)n[nH]c3c2)nc(N)n1 [GSK2250882] | 2% | 0% | 14% | 0% | 14% | 0% | 0% | 0% | 0% | 0% |
| COc1nccc(-c2c(-c3ccc(F)cc3)ncn2CCCN2CCOCC2)n1 [SB-282852] | 26% | 0% | 0% | 0% | 0% | 0% | 61% | 56% | 13% | 0% |
| COc1cccc(C2=C(Nc3cc(Cl)c(O)c(Cl)c3)C(=O)NC2=O)c1 [SB-390767] | 0% | 0% | 0% | 23% | 26% | 13% | 0% | 0% | 0% | 15% |
| CS(=O)(=O)CCNCc1nc(-c2ccc3ncnc(Nc4ccc5c(cnn5Cc5ccccc5)c4)c3c2)cs1.Cl.Cl [GW569716] | 0% | 0% | 0% | 0% | 18% | 0% | 0% | 73% | 40% | 0% |
| CNc1nc(-c2ccc3c(N)n[nH]c3c2)cc(N2C[C@@H](C(=O)Nc3ccccc3)CC[C@H]2C)n1 [GSK2298859] | 0% | 0% | 0% | 0% | 3% | 0% | 77% | 2% | 0% | 0% |
| COc1ccc(-c2coc3ccc(-c4nnc(C)o4)cc23)cc1 | 12% | 6% | 0% | 0% | 0% | 0% | 0% | 0% | 0% | 0% |
| Cn1cnc2c(N)ncnc21 [SKF-97623] | 74% | 0% | 0% | 3% | 0% | 0% | 56% | 24% | 7% | 0% |
| COC(=O)C(Cc1ccccc1)NC(=O)NC1CCN(c2ccnc(Nc3ccc(F)cc3)n2)C1 (centres unmarked) [GSK1379714] | 10% | 0% | 6% | 0% | 4% | 0% | 98.2% | 23% | 25% | 0% |
| Cc1ccccc1-c1cc(-c2c[nH]nc2-c2ccccn2)ccn1 [GW680061] | 0% | 0% | 8% | 0% | 16% | 0% | 0% | 0% | 16% | 0% |
| Fc1ccc(-c2nc[nH]c2-c2ccncc2)cc1 [SB-217360] | 0% | 0% | 51% | 0% | 0% | 0% | 0% | 0% | 4% | 6% |
| COc1ccc(CSc2nnc(-c3ccc4c(c3)CCO4)o2)cc1 | 0% | 0% | 0% | 0% | 0% | 0% | 0% | 0% | 0% | 0% |
